Shown are actives, neighbours in structure and some others; about 0.9% of the full set was active somewhere.
CtBP-E1A inh: inhibitors of CtBP/E1A interaction | AID 651724 | 0.49% of 340,000 active | AlphaScreen GST-E1A/His-CtBP binding, 1536-well; active compounds read low | activity change, % (concentration not given with the values); in the data active = activity change below about -65%; inconclusive = mostly about -30% to -63%
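Homogeneous bead-based format: GST-tagged E1A captured on glutathione donor beads, His-tagged CtBP on nickel acceptor beads; compounds precede bead addition by 2 h at 37 °C.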
L3MBTL1 block: blocks human L3MBTL1 | Q9Y468 | AlphaScreen L3MBTL1–H3K9me1 peptide binding | Potency, µM (top dose mostly 57.1 µM), for the others: top-dose activity, negative = inhibition, actives largely listed as inhibitors | 0.66% of 230,000 active; note: potency is the fitted concentration of half-maximal effect; nearly all actives have a fitted effect of over 60% in size
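L3MBTL1 (50 nM) pre-complexed 30 min with biotinylated H3(1-15)K9me1 peptide (75 nM), then compounds added for 30 min at room temperature; AlphaScreen streptavidin donor/nickel chelate acceptor beads (10 ug/mL final) read after 30 min dark incubation.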
Eya2 inh: blocks the phosphatase activity of human Eya2; O00167; recombinant Eya2, OMFP fluorescence dephosphorylation (OMFP is methylfluorescein phosphate); Potency, µM (highest dose often 76.9 µM), for inactives: top-dose activity, negative = inhibition, usual class: inhibitors; 0.006% of 330,000 active; AID 488837; note: potency is the fitted concentration of half-maximal effect
Target sequence (O00167 whole entry, looked up): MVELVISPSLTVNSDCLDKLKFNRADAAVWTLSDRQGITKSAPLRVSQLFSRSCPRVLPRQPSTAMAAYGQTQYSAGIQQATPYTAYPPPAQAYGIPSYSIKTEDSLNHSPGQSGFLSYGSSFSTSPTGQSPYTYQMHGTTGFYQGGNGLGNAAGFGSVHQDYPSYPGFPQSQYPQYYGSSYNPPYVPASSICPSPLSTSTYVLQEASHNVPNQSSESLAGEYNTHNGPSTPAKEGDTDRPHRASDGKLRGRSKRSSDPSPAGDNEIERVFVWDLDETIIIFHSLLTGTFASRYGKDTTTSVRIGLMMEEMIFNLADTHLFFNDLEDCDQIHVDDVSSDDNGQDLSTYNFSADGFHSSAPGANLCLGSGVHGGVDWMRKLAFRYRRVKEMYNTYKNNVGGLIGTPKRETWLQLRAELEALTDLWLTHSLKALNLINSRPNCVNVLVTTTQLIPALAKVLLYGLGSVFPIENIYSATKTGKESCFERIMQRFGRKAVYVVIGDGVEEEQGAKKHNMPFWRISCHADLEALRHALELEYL
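Eya2 protein (added as 0.2 uM solution) was preincubated with compound for 10 min at ambient temperature in 50 mM HEPES pH 7.5, 50 mM NaCl, 5 uM MgCl2, 0.05% BSA, 1 mM DTT. OMFP (added at 50 uM) then reacted 10 min; fluorescence read at 485/525 nm.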
B2AR arrestin: beta2AR (human) beta-arrestin recruitment activity | beta-arrestin recruitment to beta2AR, cell-based reporter | Potency, µM (series often up to 46.1 µM), for the others: top-dose activation, hits mostly activators | 0.02% of 330,000 active | AID 492947;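 note: potency is the fitted concentration of half-maximal effect; 0% = DMSO controls and full agonism = EC100 isoproterenol or metaproterenol; nearly all actives have a fitted effect of over 65% in size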
Six1-Eya2 inh: Six1/Eya2 interaction inhibition | Q15475+O00167 | AlphaScreen GST-Six1/His-Eya2 binding, biochemical; active compounds read low | activity change, % (concentration not given with the values) | 0.56% of 360,000 active | AID 651725; in the data active = activity change below about -65%; inconclusive = mostly about -30% to -63%
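AlphaScreen with GST-Six1 and His-Eya2 (5X mix: 250 nM and 500 nM), glutathione donor and nickel acceptor beads; buffer 50 mM Tris pH 8.0, 300 mM NaCl, 1 mM TCEP; 1 h at 37 C in the dark.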
Active calls of the source: *; ? = inconclusive; / = not tested or not shown; ! = not active in a repeat. Unless noted, calls come from the whole dose curve; as a rule, active = well fitted curve in the direction sought with a large enough effect; inconclusive = small, poorly fitted or top-dose-only effect, or another doubt; inactive = no such curve, though single readings can be large; an effect the other way counts as inactive or inconclusive. Unless noted, % is set by controls: 0 for no effect and ±100 for the full control effect.

SMILES	CtBP-E1A inh	L3MBTL1 block	Eya2 inh	B2AR arrestin	Six1-Eya2 inh
Cc1ccc(N(CC(=O)NC2CCCCC2)C(=O)CCCC(=O)Nc2ccccn2)cc1	6	/	2%	0%	-1
CCOC(=O)C1(Cc2ccc(OC)cc2)CCN(C(=O)c2cc(C)nn2C)CC1	/	/	7%	3%	3
Cc1coc2c(C)c3oc(=O)c(CCC(=O)N[C@@H](C)C(=O)N[C@@H](Cc4ccccc4)C(=O)O)c(C)c3cc12	-80*	/	2%	-1%	-69*
Cc1onc(-c2ccccc2)c1C(=O)NC(=S)NNC(=O)c1ccccc1O	7	?	11%	0%	-85*
Cc1n[nH]c(=O)nc1N/N=C/c1ccco1	?	/	-20%	0%	-68*
COc1ccc(OC)c(CCNC(=O)CCc2nnc3ccc(N4CCOCC4)nn23)c1	-1	/	-16%	0%	-4
CCN(C(=O)CSc1nc2scc(-c3ccccc3)c2c(=O)n1N)C1CCS(=O)(=O)C1 (stereo unspecified)	8	/	/	/	-5
Cc1c(NC(=S)N/N=C\c2ccccc2O)c(=O)n(-c2ccccc2)n1C	32	?	-3%	-2%	-90*
CCOCCCNc1nc(=S)[nH]c2cc(OC)c(OC)cc12	-92*	-4%	2%	0%	-83*
Cc1oc2c(O)c(O)ccc2c(=O)c1-c1cnn(-c2ccccc2)c1	?	-17%	-1%	1%	?
COc1ccc(/C=C/C(=O)Nc2ccc3nc4n(c(=O)c3c2)CCCC4)cc1	-4	/	9%	0%	-12
CC(C)N=c1scc(-c2cccs2)n1/N=C/c1ccc(O)c(O)c1O	?	?	-23%	5%	-76*
Fc1ccccc1N1CCN(C(c2ccnc3ccccc23)c2nnnn2-c2ccc3c(c2)OCCO3)CC1 (stereo unspecified)	-2	/	/	/	-22
O=C(Nc1cccc(-c2nn[nH]n2)c1)c1ccc(Br)s1	-69*	/	5%	-1%	?
c1ccc(-c2nn[nH]n2)cc1	10	6%	3%	3%	4
CCc1nc2c(OCc3ccccc3)cccn2c1N(C)C(C)=O	1	/	/	/	-2
O=C(NC1CCCCC1)C1c2ccccc2OCC(=O)N1Cc1cccnc1 (stereo unspecified)	1	/	/	/	-3
CCCc1cc(=O)oc2cc(C)c(CN3CCCC3)c(O)c12	5	8.9µM*	5%	-1%	-22
COCCn1c(SCc2nc3sc(C(=O)OC)c(C)c3c(=O)[nH]2)nc2ccccc21	1	-6%	6%	4%	3
CCN(C(=O)CSc1nc(N)cc(N)n1)C1CCS(=O)(=O)C1 (stereo unspecified)	0	/	0%	0%	3
OC[C@H]1O[C@H](n2cnc3c(N[C@H]4CCC[C@@H]4O)ncnc32)[C@H](O)[C@@H]1O	/	/	-6%	/	/
CCc1cc2c(=O)[nH]c(N3CCCC3)nc2s1	-14	-3%	0%	0%	7
O=C(NN=Cc1cccc2ccccc12)C1CC1	-2	/	/	/	-7
CCCCOCCCNC(=O)C[C@@H]1C[C@@]2(C(=O)OC)CC(C)(C)CC=C2N(Cc2ccco2)C1=O	-1	/	/	/	-2
COc1cc2[nH]c(=O)n(CCCCCC(=O)N3CC=C(c4ccccc4)CC3)c(=O)c2cc1OC	-93*	/	-22%	0%	?
SMILES	CtBP-E1A inh	L3MBTL1 block	Eya2 inh	B2AR arrestin	Six1-Eya2 inh
Cc1cc(/C=N\NC(=O)COc2cccc3cccnc23)c(C)n1-c1ccccc1	-18	-8%	-2%	-1%	-12
Cc1cccc(C)c1NC(=O)C(c1ccccc1)N1CCN(c2ccc(C(F)(F)F)cn2)CC1 (stereo unspecified)	0	/	/	/	-5
CN(C)c1ccc(-n2cccc2)cc1	?	?	-10%	-1%	-68*
CCOc1ccccc1NC(=O)CSc1nc(=O)n(CCCN2CCOCC2)c2c1CCCC2	6	7%	1%	0%	-1
Cc1onc(-c2ccccc2)c1C(=O)NC(=S)NNC(=O)c1ccc(O)cc1O	-14	-21%	-8%	-1%	-93*
CCCn1c(N)c(C(=O)CSc2ncnc3sccc23)c(=O)n(C)c1=O	-3	8%	-37%	-1%	-22
CN(C)c1ccc(C(=S)Nc2ccccc2)cc1	2	-22%	5%	0%	2
CN1CCN(c2ccccc2NC(=O)c2cc3c(s2)-c2ccccc2OC3)CC1	-79*	/	-15%	-1%	-1
COc1cccc(CNc2ccc(N3CCC(C)CC3)cc2)c1OC	-70*	?	-8%	3%	-72*
CCn1c(C)nc2cc(C(=O)N/N=C/c3ccc(O)c(O)c3O)ccc21	-93*	2.2µM*	4%	0%	-90*
CCCCC(=O)NC(c1ccccc1Cl)c1ccc2cccnc2c1O (stereo unspecified)	?	3%	-5%	3%	-67*
O=C(NNC(=S)NC(=O)c1ccccc1[N+](=O)[O-])c1ccccc1O	-94*	?	3%	-1%	-74*
O=CN/C=C/c1cc(O)ccc1O	-7	16µM*	11%	8%	-17
C[C@@H]1ON(C)[C@H]2C[C@H]3c4[nH]c5ccccc5c4CCN3C(=O)[C@@H]12	5	/	/	/	-1
NC(=O)N=Nc1c2[nH]c3ccccc3nc-2c2ccccc12	-69*	-4%	5%	0%	?
Cc1nc2ccccc2c(=O)n1/N=C/c1cc(Br)ccc1O	-65*	/	6%	-1%	?
Cc1nc(N2N=C(c3ccc(Cl)cc3)CC2c2ccco2)sc1C(=O)N(C)C (stereo unspecified)	17	31%	-18%	0%	12
O=C(N/N=C/C(Cl)=C/c1ccc([N+](=O)[O-])cc1)C(=O)Nc1cccc(C(=O)O)c1	-92*	-23%	-6%	-1%	?
O=C(Nc1ccc(Br)cc1)c1cccc(-n2cnnn2)c1	0	/	15%	0%	-4
COc1ccc(NC(=O)CN(C)C(=O)CNC(=O)c2ccc(C)s2)cc1	-1	7%	-17%	-2%	1
O=C(CSc1ccc2nnc(-c3cccnc3)n2n1)Nc1ccc(F)cc1F	-69*	/	-4%	-1%	?
Cc1cc2nc3s/c(=C/c4ccc(-c5ccccc5C(=O)O)o4)c(=O)n3c2cc1C	/	/	3%	0%	?
O=C1c2cccc(NCCCNCCO)c2C(=O)c2cccc(NCCCNCCO)c21	-79*	/	/	/	-71*
Cc1nc(-c2cnn(-c3ccccc3)c2)c2cc(C)oc2n1	-88*	4%	-29%	0%	-87*
CC(C)CN1CC(C)C(=O)NC1=S (stereo unspecified)	6	/	/	/	-8
Oc1c(C(Nc2ccccn2)c2cccnc2)cc(Cl)c2cccnc12 (stereo unspecified)	-89*	?	8%	2%	-90*
O=C1C(SCCO)=C(SCCO)C(=O)c2ccccc21	?	?	50µM*!	-2%	-3

Source: PubChem (National Center for Advancing Translational Sciences (NCATS))
